PLK1 PBD block – qHTS for Inhibitors of PLK1-PDB (polo-like kinase 1 - polo-box domain): Primary Screen. Serine/threonine-protein kinase PLK1 (Homo sapiens), P53350. Plk1 PBD binding of FITC phosphopeptide, fluorescence polarization. Potency, µM, for inactives: max response, negative = inhibition, most hits filed as inhibitors. actives 2.8% (n = 360,000); note: potency is the fitted concentration of half-maximal effect; series mostly up to about 57 µM; % is set by controls: 0 for no effect and ±100 for the full control effect; nearly all actives have a fitted effect of over 65% in size
JMJD2A Tudor inh – qHTS Assay for Inhibitors of JMJD2A-Tudor Domain | Lysine-specific demethylase 4A (Homo sapiens), O75164 | AlphaScreen JMJD2A-Tudor / H3K4me3 peptide binding | Potency, µM (highest dose often 114 µM), for the others: top-dose activity change, negative = inhibition, actives largely listed as inhibitors | actives 4.4% (n = 390,000); note: potency is the fitted concentration of half-maximal effect; % is set by controls: 0 for no effect and ±100 for the full control effect; nearly all actives have a fitted effect of over 50% in size
G9a block – qHTS Assay for Inhibitors of Histone Lysine Methyltransferase G9a. Histone-lysine N-methyltransferase EHMT2 (Homo sapiens), Q96KQ7. G9a H3K9 monomethylation, AlphaScreen, 2 h. Potency, µM (doses to about 102 µM), for inactives: at the top dose activity, negative = inhibition, actives largely listed as inhibitors. actives 8.8% (n = 350,000); note: potency is the fitted concentration of half-maximal effect; % is set by controls: 0 for no effect and ±100 for the full control effect; nearly all actives have a fitted effect of over 75% in size
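Compounds were preincubated with 20 nM G9a for 15 min, after which biotinylated H3K9 peptide (500 nM) and SAM (20 uM) started a 2 h room-temperature reaction. Monomethylated product was quantified by antibody-based AlphaScreen chemiluminescence.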
BAZ2B inh – qHTS Assay for Inhibitors of BAZ2B; Bromodomain adjacent to zinc finger domain protein 2B (Homo sapiens), Q9UIF8; Potency, µM (doses to about 114 µM), for the others: at the top dose activity change, negative = inhibition, hits mostly inhibitors; actives 4.4% (n = 360,000); AID 504333, 2011; AlphaScreen BAZ2B-H3K14Ac peptide displacement; note: potency is the fitted concentration of half-maximal effect; % is set by controls: 0 for no effect and ±100 for the full control effect; nearly all actives have a fitted effect of over 60% in size
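Protein-peptide AlphaScreen: BAZ2B 50 nM, b-H3K14Ac 50 nM, 1x PBS pH 7.4 + 0.01% Tween-20. Preincubation 30 min RT; cpd 30 min RT (top 110 uM); beads 20 min RT, light-protected.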
HP1b chromo inh – HTS for Inhibitors of HP1-beta Chromodomain Interactions with Methylated Histone Tails | AlphaScreen HP1-beta / biotin-H3K9me3 peptide binding | Potency, µM (titrated, usually from 114 µM), for the others: at the top dose activity change, negative = inhibition, most hits filed as inhibitors | actives 0.56% (n = 390,000) | AID 540317, 2011; note: potency is the fitted concentration of half-maximal effect; nearly all actives have a fitted effect of over 70% in size
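HP1-beta protein (50 nM final) preincubated 30 min at room temperature with biotinylated H3(1-18)K9me3 peptide (50 nM) in PBS pH 7.4, 0.01% Tween-20, then compound added for 30 min. AlphaScreen streptavidin donor/nickel chelate acceptor beads (10 ug/mL final), 30 min dark, luminescence read.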
PI5P4Ka inh – qHTS for Inhibitors of phosphatidylinositol 5-phosphate 4-kinase (PI5P4K); PI5P4Kalpha enzyme, ADP-Glo luminescence, 60 min; active compounds read low; max response, %; actives 1.2% (n = 330,000); active = max response of -50% or lower; inconclusive = between -30% and -50%; inactive = -30% or higher; note: value at the top dose of about 77 µM; % is set by controls: 0 for no effect and ±100 for the full control effect
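ADP-Glo luminescence end-point after a 60 min room-temperature kinase reaction. PI5P4Kalpha and substrate in HEPES pH 7.4 buffer with EGTA, 0.1% CHAPS and 5% DMSO; ATP at 5 microM final.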
* marks the source's active call; other numbers are inactive results; ? = inconclusive; nt = no result given; [ ] = dose if it differs, or a comment. In the library only some 12% were active in any assay of this set; here they are far more common. Unless noted, calls come from the whole dose curve; as a rule, active = well fitted curve in the direction sought with a large enough effect; inconclusive = small, poorly fitted or top-dose-only effect, or another doubt; inactive = no such curve, though single readings can be large; an effect the other way counts as inactive or inconclusive.

SMILES | PLK1 PBD block | JMJD2A Tudor inh | G9a block | BAZ2B inh | HP1b chromo inh | PI5P4Ka inh
Cc1cc(C)c(OCCCON2C(=O)CCC2=O)c(Br)c1 | -10.8% | -3.5% | 1.2%[12.7 µM] | 4.8% | 51.3% | 12.3
COc1cc(CNCc2ccccn2)ccc1OCc1ccccc1Cl | 0.4% | 44.7µM* | ? | ? | -2.3% | 20.6
CC(C)n1c(CNC(=O)c2ccccc2F)nnc1SCC(=O)NC1CCCCC1 | -12.6% | 0.4% | nt | nt | 25.4%[57 µM] | -71.4*
O=C(N/N=C\C=C\c1ccco1)c1cc(-c2ccc3ccccc3c2)n[nH]1 | -23.6% | -33.7% | 31.6µM* | 3.2% | 6.2% | -68.2*
C=CCNC(=O)c1oc2ccc(S(=O)(=O)N(CC)CC)cc2c1C | 9.47µM* | -15.5% | ? | -28.7% | 26.0% | nt
C=CCN(CC=C)Cc1cc(=O)oc2ccccc12 | 5.7% | nt | nt | nt | nt | 0.2
Cc1ccc(C)c(S(=O)(=O)N2CCCC2CNC(=O)C(=O)NCc2ccccn2)c1 (stereo not drawn) | 4.1% | -12.8% | -5.2% | 21.1% | 17.3% | 7.1
O=C(Nc1c(Cl)cc([N+](=O)[O-])cc1Cl)c1cc(Cl)ccc1O | nt | ? | nt | nt | -0.4% | nt
O=S(=O)(c1cccc(S(=O)(=O)N2CCC(Cc3ccccc3)CC2)c1)N1CCOCC1 | 26.7µM* | -4.6%[11.4 µM] | ? | -2.8% | -6.3% | 10.5
CCn1cc(C(=O)OCC(=O)c2cc(C)n(-c3ccccc3F)c2C)c(=O)c2ccc(C)nc21 | 26.7µM* | 39.8µM* | -21.3%[59 µM] | ? | ? | -18.8
CCS(=O)(=O)c1ncc(N(Cc2ccco2)Cc2sccc2C)c(C(=O)Nc2ccc(C)cc2C)n1 | nt | -17.2% | -7.0%[59 µM] | -25.8% | 49.2% | nt
COc1ccc(Cl)cc1S(=O)(=O)n1cnc2ccccc21 | -1.9% | 3.8% | ? | 20.6% | 49.6% | -3.5
CC1(C)O[C@H]2[C@@H](O1)[C@@H](C(=O)Nc1ccccc1O)O[C@@H]1OC(C)(C)O[C@@H]12 | nt | 1.0% | 1µM* | 1.8% | 44.2% | nt
CCOc1cc(/C=C2\SC(=O)N(CC(=O)Nc3ccccc3F)C2=O)cc([N+](=O)[O-])c1O | 23.8µM* | -19.5%[11.4 µM] | 15.8µM* | 39.8µM* | 35.5µM* | -54.8*
Cc1ccccc1CN1CCN(C(=O)c2cc(-c3ccncc3)nc3ccccc23)CC1 | -14.2% | ? | 35.5µM* | ? | -13.1% | -10.2
CCOC(=O)c1ccccc1NC(=O)NC(C)c1c(-n2cccc2)sc(C)c1C (stereo not drawn) | nt | -8.4% | -32.9%[59 µM] | -2.1% | 21.4% | nt
CCN(CC)c1ccc(N=Cc2c(C)[nH]c3ccccc23)cc1 | -8.2% | 35.5µM* | 14.1µM* | 12.6µM* | 31.6µM* | 6.8
CCc1ccc(S(=O)(=O)NC(=S)Nc2ccccc2)cc1 | 26.7µM* | -19.2% | 17.8µM* | -3.5% | -25.5% | -6.8
COc1ccc(C2=Nc3ccccc3N(C(=O)c3cc(Cl)cc(Cl)c3)C2C(=O)NCc2ccccc2)cc1 (stereo not drawn) | -4.9% | nt | nt | nt | nt | -10.2
O=C(Nc1ccc(CN2CCOCC2)cc1)c1cccc(-c2cc3ccccc3oc2=O)c1 | -1.1% | -25.4% | ? | 79.4µM* | 15.1% | -14.2
CCCN1C(=O)/C(=C/c2ccc(OCc3ccc(C(=O)O)cc3)c(OC)c2)NC1=S | -24.0% | -29.4% | nt | nt | 16.3% | 0.1
S=C(NCCN1CCOCC1)Nc1ccc(Nc2ccccc2)cc1 | -11.2% | -30.2% | nt | ? | ? | -10.7
